eIF4E-4G inh = blocks eIF4E binding to eIF4G; P63073+Q04637; TR-FRET eIF4E-eIF4GI(517-606) binding, 2 h; inhibition, % at 21.7 µM; actives 0.37% (n = 220,000); AID 782;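 active means inhibition above about 30%, limit read from the data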
eIF4H FP inh = inhibitors of RNA binding by human eIF4H; inhibition, % at 35 µM; eIF4H fluorescence polarization binding assay; Q15056; actives 0.94% (n = 290,000);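 further: calls also rest on retests at 20 µM and on dose response follow-up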
PABP1 MLLE inh = blocks PAM2 peptide binding to the PABP1 MLLE domain; P11940; GST-MLLE / FITC-PAM2 fluorescence polarization; inhibition, % at 20 µM; actives 0.36% (n = 360,000); in the data active means inhibition above about 35%, passing the limit was not always enough
PABP polyA inh = PABP-poly(A) binding inhibition; P11940; actives 1% (n = 290,000); inhibition, % at 35 µM; AID 2014; PABP-poly(A) RNA binding, fluorescence polarization;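 further: calls also rest on retests at 20 µM and on dose response follow-up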
PERK inhibitor = inhibitors of human PERK kinase. AID 1416. inhibition, % at 5.6 µM. actives 0.17% (n = 220,000). CHO PERK-DD fusion, SEAP luminescence translation reporter;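 active means inhibition above the mean inhibition of all tested compounds plus 3 SD, set separately per screening campaign, cut at about 2.9% in these data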;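 further: PERK kinase domain activated by AP20187 dimerizer at 100 nM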
Of the large screens only hits and unclear results are named; the others gave an inactive call; [ ] = remark or other dose. Hits are enriched below; roughly 1.6% of the tested compounds scored in any of these assays. Unless noted, how the calls were made is not given here.

COc1cc(C(=O)NC(=S)N(C)Cc2ccccc2)cc(OC)c1OC	none
O=C(CSc1ccsc1[N+](=O)[O-])Nc1cccc(F)c1	eIF4E-4G inh 50
O=C(N/C(=C/c1ccco1)C(=O)N1CCCCCC1)c1cccs1	PABP polyA inh 45
NC(=O)c1sc2nc(-c3ccccc3)ccc2c1N	none (no result: eIF4E-4G inh, PERK inhibitor)
CSc1nc(=S)c2[nH]c(=S)[nH]c2[nH]1	eIF4H FP inh 92, PABP polyA inh 59
CCOC(=O)c1c(NC(=O)c2nn(CC)cc2Br)c(C#N)cn1-c1ccccc1	none
NC(=O)c1nnn(-c2ccc([N+](=O)[O-])cc2)c1-c1ccccc1	none
CN1C(=O)c2cccc(NCCCCCCN3C(=O)c4ccccc4C3=O)c2C1=O	none
O=C(N=Nc1c(O)[nH]c2ccccc12)c1ccc2c(c1)OCO2	eIF4H FP inh 8.5, PABP polyA inh 53.8
S=C(NC1CCCCC1)N1CCn2cccc2C1c1cccnc1 (stereo unspecified)	none
COCCNC(=O)/C(C#N)=C/c1ccccc1Br	none
NC(=NCc1ccc2c(c1)OCO2)NC(=O)c1ccccc1	eIF4E-4G inh 68.1
COCCNC(=O)Cn1nc(-c2ccccc2)c2ccccc2c1=O	none (no result: eIF4E-4G inh, PERK inhibitor)
CCc1ccccc1NC(=O)CCc1nc(-c2ccc(C)cc2)no1	none
O=C(Nc1ccc(S(=O)(=O)Nc2nccs2)cc1)c1nn(-c2ccc(F)cc2)ccc1=O	eIF4H FP inh 80, PABP polyA inh 48 (no result: eIF4E-4G inh, PERK inhibitor)
O=C(C=Cc1ccccc1)c1cccs1	none (no result: eIF4E-4G inh, eIF4H FP inh, PABP polyA inh, PERK inhibitor)
Cc1cccc(C)c1OCC(N)C(C)C (stereo unspecified)	none (no result: eIF4E-4G inh, eIF4H FP inh, PABP polyA inh, PERK inhibitor)
CC1CCCN(c2nc3ccccc3nc2C(C#N)S(=O)(=O)c2cccs2)C1 (stereo unspecified)	PABP1 MLLE inh 51
Cc1nnc(NC(=O)c2cc3n(n2)C(C(F)(F)F)CC(C2CC2)N3)s1 (stereo unspecified)	none
CNCc1ccccc1Sc1cc(O)ccc1O	eIF4E-4G inh 48[fluorescence artefact?], PABP1 MLLE inh 45
Cc1cc2cc(CNS(=O)(=O)c3ccc4ccccc4c3)ccc2n1C	PABP1 MLLE inh 43
O=C(NCCO)C(=O)NCC1CCCN1S(=O)(=O)c1cccs1 (stereo unspecified)	none (no result: eIF4E-4G inh, eIF4H FP inh, PABP polyA inh, PERK inhibitor)
O=C(COC(=O)CCc1c[nH]c(=O)[nH]1)Nc1cccc(Cl)c1	PABP1 MLLE inh 39
CCCC(=Nc1ccc(N)cc1)C1=C(O)C(C(=O)OC)C(C)(C)CC1=O (stereo unspecified)	eIF4H FP inh 57, PABP polyA inh 64
COc1ccc2[nH]c(=O)c(CN(C(=O)c3cccnc3)c3cccc(C)c3)cc2c1	none
CC(C)(C)C1=Nn2c(nnc2-c2ccccn2)SC1	eIF4E-4G inh 51
O=C1c2ccccc2C(Nc2ccccc2)N1c1ccc(Cl)cn1 (stereo unspecified)	none
CCOC(=O)N1CCN(c2nc3ccccc3n3cnnc23)CC1	none
COc1ccc(-c2nc(S(=O)(=O)c3ccccc3)c(N3CCCC3)o2)cc1	none (no result: eIF4E-4G inh, eIF4H FP inh, PABP polyA inh, PERK inhibitor)
CCOC(=O)Cn1c(=O)oc2cc(S(=O)(=O)NCc3cccs3)ccc21	eIF4E-4G inh 54[fluorescence artefact?]
Cc1cccc2cc(CN(CCN3CCOCC3)C(=O)Nc3ccccc3F)c(=O)[nH]c12	eIF4H FP inh 81, PABP polyA inh active
O=c1cccccc1NN=C1CCCCCC1	eIF4H FP inh 59, PABP polyA inh 28
COc1cc(C(=O)NCCc2c[nH]c3ccccc23)ccc1OCc1c(C)noc1C	eIF4H FP inh active
N#Cc1cccc(C(=O)Nc2ccccc2C(=O)NC2CC2)c1	none (no result: eIF4E-4G inh, eIF4H FP inh, PABP polyA inh, PERK inhibitor)
Oc1cc(-n2cccn2)c(O)cc1-n1cccn1	PABP1 MLLE inh 47
COc1ccc(OC)c(CN2CCC(C(=O)N3CCN(c4ccccc4F)CC3)CC2)c1	none
O=[N+]([O-])c1cc([N+](=O)[O-])c2cc3ccccc3nc2c1	PABP1 MLLE inh 45 (no result: eIF4E-4G inh, PERK inhibitor)
COc1cc(NC(=O)c2ccc3c(=O)n(Cc4ccco4)c(=S)[nH]c3c2)cc(OC)c1OC	eIF4H FP inh 64
COc1cc(/C=C/c2onc(C)c2[N+](=O)[O-])cc(OC)c1OC	none (no result: eIF4E-4G inh, eIF4H FP inh, PABP polyA inh, PERK inhibitor)
COc1cc(Nc2nc(SCC#N)nc3ccccc23)cc(OC)c1OC	none
CC(C)(C)/C(O)=C/c1nc2ccccc2[nH]c1=O	none
CN(C(=O)CSc1nnc(-c2cccnc2)n1-c1ccccc1F)C1CCS(=O)(=O)C1 (stereo unspecified)	eIF4H FP inh 39, PABP polyA inh 59
O=C(CCS(=O)(=O)c1cccs1)N1CCCC1	eIF4E-4G inh 50.2
Cc1ccc(C2(c3noc(CN(C)Cc4cnn(C)c4)n3)CCCC2)cc1	none
COc1ccc2c(c1OC)C(=O)N1C2SC[C@H]1C(=O)NC1CCCC1 (stereo partly specified)	PABP1 MLLE inh 41 (no result: eIF4E-4G inh, PERK inhibitor)
CCOC(=O)CSc1nnc(-c2cccnc2)n1C	none
Cc1ccc(C)c(S(=O)(=O)C(C#N)c2nc3ccccc3nc2N2CC(C)OC(C)C2)c1 (stereo unspecified)	eIF4H FP inh 78, PABP polyA inh 114
N#CC1=C(N)C2=CCCC[C@H]2[C@H](c2ccccc2)C1(C#N)C#N	eIF4H FP inh 89, PABP polyA inh active
CCC(SC1=NCCS1)C(=O)Nc1ccc(S(N)(=O)=O)cc1 (stereo unspecified)	PABP1 MLLE inh 41
CCSc1nnc(NC(=O)c2nc3nc(C)cc(C)n3n2)s1	none
O=C(O)CCN1C(=O)/C(=C\c2ccc(-c3nc4ccccc4s3)o2)SC1=S	eIF4H FP inh 101, PABP polyA inh 92
CC(C)CSc1nc(N)nc2c1ncn2C1OC(CO)C(O)C1O (stereo unspecified)	none (no result: eIF4E-4G inh, eIF4H FP inh, PABP polyA inh, PERK inhibitor)
CCCNc1c(F)c(F)c2c(C)c3ccccc3nc2c1F	eIF4H FP inh 100.8, PABP polyA inh 46.1
CCC(=O)N1CC2(CC(c3cccc(NC(=O)CC(c4ccccc4)c4ccccc4)c3)=NO2)C[C@H]1C(N)=O (stereo partly specified)	none (no result: PERK inhibitor)
COc1ccc(OC)c(NS(=O)(=O)c2cc(OC)ccc2OC)c1	none
O=C1OC2CCC1(c1ccccc1)C2 (stereo unspecified)	none
O=C(O)CCN1C(=O)/C(=C/c2cn(-c3ccccc3)nc2-c2cccs2)SC1=S	eIF4E-4G inh 30
O=C(O)c1cccc(-n2cccc2/C=N/O)c1	eIF4H FP inh 92, PABP polyA inh 63
COC(=O)C1=C(C)NC(=O)C1(Nc1nccs1)C(F)(F)F (stereo unspecified)	none
CN(C)CCCN1C(=O)c2cccc3cccc(c23)C1=O	none (no result: eIF4E-4G inh, PERK inhibitor)
Cc1ccc(N2C(=O)C3C4C=CC(CNC(=S)Nc5cccc(Cl)c5)(O4)C3C2=O)cc1 (stereo unspecified)	PABP1 MLLE inh 41

Screens from PubChem.
